Bioassay records: PubChem, National Center for Advancing Translational Sciences (NCATS)
ELG1 genotox = inducers of genotoxicity in HEK293T ELG1-luciferase cells | HEK293T ELG1-luciferase reporter, luminescence, 16 h | Potency, µM (series often up to 46 µM), for the others: top-dose activity change, positive = activation, most hits filed as activators | AID 504466 | hit rate 1.3% among 330,000; further: % of control where 0% means no effect; nearly all actives have a fitted effect of over 60% in size
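Screening used a luciferase reporter fused to human ELG1 in HEK293T cells. Luminescence was read on a CCD plate imager after 16 hr exposure and 30 min ONE-Glo incubation.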
Luc counter = Kinase-Glo luciferase inhibition (counter-screen) | Potency, µM (doses to about 38.3 µM), inactives show at the highest dose activity change, negative = inhibition, usual class: inhibitors | Kinase-Glo luciferase, ATP luminescence, 8 min | hit rate 0.28% among 200,000; further: on the % scale 0 is the no-effect control and ±100 the full control effect; nearly all actives have a fitted effect of over 60% in size
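Inhibition of Kinase-Glo luciferase light generation was assessed at 10 uM ATP in pH 7.2 imidazole buffer, with luminescence measured after eight minutes at ambient temperature.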
NPC1 promoter act = activators of NPC1 promoter; Huh7 NPC1 promoter luciferase reporter, 24 h; Potency, µM (highest dose often 9.22 µM), for the others: at the top dose activation, usual class: activators; hit rate 2.4% among 320,000; further: % of control where 0% means no effect; nearly all actives have a fitted effect of over 60% in size
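NPC1 promoter–luciferase Huh7 cells; 24 h compound; luminescence.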
SMN2 splice enh = SMN2 splice variant enhancement. Potency, µM (doses to about 46.1 µM), inactives show at the highest dose activity change, positive = activation, actives largely listed as activators. AID 1458. hit rate 2.8% among 210,000. HEK293 SMN2-luciferase splicing reporter, luminescence, 30-36 h; further: % of control where 0% means no effect; nearly all actives have a fitted effect of over 55% in size
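HEK293 cells carry an SMN2 minigene-luciferase reporter in which exon 7 inclusion puts luciferase in frame. Cells were seeded at 2000 cells/well, attached for 10-12 hours, then exposed to compounds for 30-36 hours at 37C before ONE-Glo luminescence.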
FLuc modulator = inhibits or activates purified firefly luciferase, miR-21 counter-screen | purified FLuc, Km substrates, luminescence inhibition | AID 588342 | hit rate 6.9% among 360,000 | P08659 | Potency, µM (top dose mostly 57.5 µM), inactives show at the top dose activity change, negative = inhibition, usual class: inhibitors;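 further: plate controls were vehicle for no effect and reference inhibitor for full effect; nearly all actives have a fitted effect of over 55% in size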
Target sequence (P08659 whole entry, looked up): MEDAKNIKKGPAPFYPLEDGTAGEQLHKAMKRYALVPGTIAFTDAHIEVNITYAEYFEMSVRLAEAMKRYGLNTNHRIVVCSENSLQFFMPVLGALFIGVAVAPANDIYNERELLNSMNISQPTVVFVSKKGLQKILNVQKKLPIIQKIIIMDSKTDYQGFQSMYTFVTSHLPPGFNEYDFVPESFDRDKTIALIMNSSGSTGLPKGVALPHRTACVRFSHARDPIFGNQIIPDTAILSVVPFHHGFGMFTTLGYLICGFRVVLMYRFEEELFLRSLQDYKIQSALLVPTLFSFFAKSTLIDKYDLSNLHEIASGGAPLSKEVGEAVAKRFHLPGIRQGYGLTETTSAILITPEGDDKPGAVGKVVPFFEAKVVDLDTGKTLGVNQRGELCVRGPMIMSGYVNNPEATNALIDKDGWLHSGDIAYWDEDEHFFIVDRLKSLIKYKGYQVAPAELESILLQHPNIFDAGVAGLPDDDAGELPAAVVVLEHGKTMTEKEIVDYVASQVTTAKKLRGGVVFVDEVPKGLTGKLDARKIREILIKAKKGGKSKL
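Purified P. pyralis luciferase (10nM final) with 10uM D-luciferin and 10uM ATP (Km levels) in 50mM Tris acetate pH 7.5, 10mM Mg acetate, 0.01% Tween-20, 0.05% BSA; qHTS 6-point titration, ~60 µM downward; luminescence read.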
Rab9 prom act = activates the Rab9 promoter. Potency, µM (highest dose often 9.22 µM), inactives show at the highest dose activation, negative = inhibition, most hits filed as activators. hit rate 2.8% among 320,000. Huh7 Rab9 promoter-luciferase reporter, luminescence, 24 h; further: % of control where 0% means no effect; nearly all actives have a fitted effect of over 60% in size
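Luminescence read-out: Huh7 cells stably expressing Rab9-luciferase, treated 24 h with compound at 37 °C, then lysed with luciferase reagent for 10 min at ambient before reading.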
Numbers without * were called inactive; ? = inconclusive; . = not tested or not shown; [ ] = another dose, or the depositor's remark. An excerpt weighted towards active compounds, which were near 7.3% of everything screened. The call rests on the fitted dose curve; in most records, active means well fitted curve in the direction sought with a large enough effect; inconclusive means small, poorly fitted or top-dose-only effect, or another doubt; inactive means no such curve, though single readings can be large; an effect the other way counts as inactive or inconclusive. Potency means the concentration at half of the fitted maximal effect.

SMILES	ELG1 genotox	Luc counter	NPC1 promoter act	SMN2 splice enh	FLuc modulator	Rab9 prom act
COc1cc(-c2ccccc2)nc(N)n1	16µM*	7%	?	1%	?	3.2µM*
C[C@H]1Cc2c(-c3ccccc3)nc3c(c2CO1)CN(C(=O)NCCc1c[nH]c2ccccc12)CC3	.	-4%[7.66 µM]	.	-10%[9.22 µM]	.	.
Cc1cccc(Cn2c(CNS(=O)(=O)c3ccc(C(C)C)cc3)nc3cccnc32)c1	.	.	.	.	-2%	.
O=C(Cc1ccc(-c2ccccc2)cc1)NCCS(=O)(=O)N1CCN(c2ccc(F)cc2)CC1	.	.	.	.	-6%	.
CCc1ccc(OCc2cnc(Cl)s2)cc1	?	1%	18%	10%	21µM*	23%
CC(=O)N1N=C(c2cccnc2)OC1c1ccc(C(C)C)cc1 (stereo not drawn)	10%	7%	-2%	10%	?	-8%
Cc1ccc(N2CCN(/N=C/C=C/c3ccccc3)CC2)cc1	1%	3%	-3%	-15%	-1%	2%
O=C(NC(=S)Nc1ccc(NC(=O)c2cccs2)cc1)c1cc2ccccc2o1	?	1%	0%	-7%	0%	-6%
O=C(Nc1ccc(Nc2ccccc2)cc1)c1ccccc1F	?	.	?	.	12µM*	?
O=C(COC(=O)c1cnccn1)c1ccc(Br)cc1	14%	1%	2%	-12%	15µM*	0%
c1ccc2sc(SN3CCOCC3)nc2c1	4%	-2%	0%	-6%	24µM*	0%
Cc1ccnc(NC(=O)Nc2ccc3c(c2)OCO3)c1	?	-12%	0.63µM*	6.3µM*	1.9µM*	0.5µM*
C/C(=N\NC(=O)c1cc2ccccc2cc1O)c1cccs1	?	.	0.56µM*	.	3.8µM*	0.63µM*
Cc1ccccc1NC(=O)c1ccc2c(c1)C(=O)N(CC(C)C)C2=O	1%	.	-4%	.	-8%	5%
Cc1ccc(OC(=O)c2cccc(S(=O)(=O)N(C)C)c2)c(-n2nc3ccccc3n2)c1	4.6µM*	1%	3.5µM*	?	-17%	2.8µM*
CN(C)c1ccc(-c2nc(NCc3cccnc3)c3ccccc3n2)cc1	.	-14%	.	-89%	.	.
CCc1ccc(NCc2cc3cc4c(cc3n(CC(=O)Nc3ccc(Cl)cc3)c2=O)OCO4)cc1	.	.	.	.	-3%	.
Cc1ccc(S(=O)(=O)N(C)C)cc1NC(=O)COC(=O)/C=C/c1cnc2ccccc2n1	27%	-1%	1%	8%	17µM*	7%
O=C(Nc1ccc([N+](=O)[O-])cn1)c1cccnc1	2%	.	0%	.	-3%	-6%
O=C(c1ccccc1)c1cnc(Nc2ccccc2Cl)s1	?	-7%	1µM*	20µM*	1.9µM*	1.3µM*
CCn1ncc(/C=C/C(=O)c2ccccc2)c1C	?	10µM*	?	?	?	?
CCOc1ccc(NC(=O)c2nnn(-c3ccc(F)c(Cl)c3)c2C)cc1	.	.	.	.	-1%	.
COc1ccc(CN2CCc3nc(N4CCN(c5ccc(F)cc5)CC4)ncc3C2)c(OC)c1OC	.	.	.	.	-3%	.
Cc1ccc2oc(-c3cccc(NC(=O)c4ccc(Br)o4)c3)nc2c1	?	-3%	9%	16%	21µM*	11%
O=c1ccc(/C=C/c2ccccc2)nn1Cc1ccccc1	-1%	18%	1%	-17%	-1%	1%
SMILES	ELG1 genotox	Luc counter	NPC1 promoter act	SMN2 splice enh	FLuc modulator	Rab9 prom act
O=C(Cc1ccccc1)N(Cc1cccnc1)c1nc2c(F)cc(F)cc2s1	.	.	.	.	-12%	.
COc1ccccc1C(=O)N1CCN(Cc2cc(=O)oc3cc(C)ccc23)CC1	.	.	.	-4%	1%	.
Cc1ccc2nc(-c3cccnc3)oc2c1	?	-7%	?	?	8.5µM*	1.3µM*
CCOC(=O)C1CCN(C(=O)c2ccc(-n3ccc4ccccc43)s2)CC1	.	.	.	.	-15%	.
COc1ccc(C(=O)Nc2ccc(SC(F)F)cc2)cc1	?	0%	2.2µM*	?	3µM*	0.79µM*
Cc1ccc(OC(=O)c2ccc(S(=O)(=O)N(C)C)cc2)c(-n2nc3ccccc3n2)c1	?	-5%	4µM*	?	?	1.4µM*
CC1=NN(C(N)=S)C(=O)C1N=Nc1ccccc1C(=O)O (stereo not drawn)	-4%	.	-2%	.	5%	7%
O=C(NCCC1=CCCCC1)c1ccc([N+](=O)[O-])cc1	?	-3%	1.1µM*	2.8µM*	5.4µM*	0.63µM*
COc1ccc2[nH]c(C(=O)Nc3ccc(F)cc3Br)cc2c1	0%	.	-29%	.	-12%	-3%
COc1ccc(-c2nnc(SCC(=O)c3ccc(O)cc3O)o2)cc1	?	.	15%	.	?	-1%
COC(=O)c1ccccc1NC(=O)N1CCc2ccc(NC(=O)c3ccccn3)cc2C1	-4%	.	-1%	.	1%	3%
CCc1ccc(-n2c(SCC(=O)NC(C)CC)nc3n[nH]c(C)c3c2=N)cc1 (stereo not drawn)	.	.	.	.	-5%	.
Nn1c(SCc2ccccc2)nc2c(cnn2-c2ccccc2)c1=O	?	0%	?	13µM*	11µM*	3.2µM*
COC(=O)C(Cc1ccc(OC(=O)c2ccccc2Cl)cc1)N1Cc2ccccc2C1=O (stereo not drawn)	15%	1%	?	28%	?	4µM*
CC(C)CCNC(=O)CN1C(=O)CSc2ccc(S(=O)(=O)N3CCCCC3)cc21	.	.	.	.	-5%	.
CC(=O)c1c(C)[nH]c(C(=O)NCCC2=CCCCC2)c1C	9.2µM*	-1%	3.5µM*	?	12µM*	?
COc1cccc(-c2nc(NC(C)(C)C)c3ccccc3n2)c1O	-7%	.	0%	.	-3%	7%
COC(=O)c1ccccc1N/C=C/C(=O)c1ccc(Br)cc1	18%	-6%	25%	11µM*	17µM*	?
Cc1cc(C)c2c(=O)cc(C(=O)NCCc3ccc(S(N)(=O)=O)cc3)oc2c1	.	.	.	-1%	-1%	.
O=C(O)c1ccccc1C(=O)Nc1ccc(Oc2ccc3ccccc3c2)cc1	3%	-4%	-3%	.	27µM*	-3%
Cn1nnnc1SCC(=O)Nc1ccc(Br)cc1Br	4%	.	.	.	.	.
COc1ccccc1-c1cc(C(=O)NCc2ccco2)no1	9%	0%	14%	1%	15µM*	0%
CCOc1ccccc1N1CC(c2nc3ccccc3n2CCCOc2ccc(OC)cc2)CC1=O (stereo not drawn)	.	.	.	?	13µM*	.
O=c1c(-c2cnn(-c3ccccc3)c2)coc2cc(O)ccc12	?	.	2.8µM*	.	5.4µM*	1.8µM*
COCCNc1c(-c2ccc(OC)cc2)nc2ccc(Cl)cn12	1%	-4%	18%	21%	11µM*	?
CCC(=O)N1CCN(c2ccc(NC(=O)c3cc4ccccc4o3)cc2)CC1	-3%	-2%	1%	-29%	?	-2%
